We go through 9 substances from the supplement of paper PMC8728848.

Holding throughout (assay): glycan array binding signal (z-score within array); higher = stronger binding
Common to all, as to details: glycan notation: IUPAC condensed, linker removed

Assay [1] relates to Fuc(a1-2)Gal(b1-4)[Fuc(a1-3)]GlcNAc(b1-2)Man(a1-3)[Fuc(a1-2)Gal(b1-4)[Fuc(a1-3)]GlcNAc(b1-2)Man(a1-6)]Man(b1-4)GlcNAc(b1-4)GlcNAc. The procedure, abridged:
(§1)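 The binding signal is a Z-score computed within each array and averaged over linkers. Arrays of the same protein sequence at different concentrations or buffers were also averaged together. Data originate from 3228 arrays in the Consortium for Functional Glycomics database, kept only where the protein sequence was available.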

Assay [2] deals with Fuc(a1-2)Gal(b1-4)[Fuc(a1-3)]GlcNAc(b1-3)GalNAc. The procedure, abridged:
as §1

Assay [3] deals with Fuc(a1-2)[Gal(a1-3)]Gal(b1-4)GlcNAc. A digest of the protocol:
as §1

Assay [4] relates to Fuc(a1-2)Gal(b1-4)GlcNAc(b1-3)[Fuc(a1-2)Gal(b1-4)GlcNAc(b1-6)]GalNAc. A digest of the protocol:
as §1

Assay [5] deals with Fuc(a1-2)Gal(b1-4)GlcNAc(b1-3)[Fuc(a1-3)[Gal(b1-4)]GlcNAc(b1-6)]Gal(b1-4)Glc. A digest of the protocol: as §1
In assay [6] the test system is Fuc(a1-2)Gal(b1-4)[Fuc(a1-3)]GlcNAc(b1-3)Gal(b1-4)[Fuc(a1-3)]GlcNAc(b1-3)Gal(b1-4)[Fuc(a1-3)]GlcNAc. A digest of the protocol: as §1
Assay [7] deals with Fuc(a1-2)Gal6S(b1-3)GlcNAc. The procedure, abridged:
as §1

Assay [8] concerns Fuc(a1-2)[Gal(a1-3)]Gal(b1-3)GlcNAc(b1-3)GalNAc. A digest of the protocol: as §1
A further assay has as its system Fuc(a1-2)Gal(b1-4)GlcNAc. A digest of the protocol: as §1
The subject of assay [9] is Fuc(a1-2)Gal(b1-4)[Fuc(a1-3)]GlcNAc(b1-3)Gal(b1-4)[Fuc(a1-3)]GlcNAc. A digest of the protocol:
as §1

The next assay relates to Fuc(a1-2)Gal. A digest of the protocol:
as §1

Assay [10] has as its system Fuc(a1-2)[Gal(a1-3)]Gal(b1-3)GlcNAc. A digest of the protocol: as §1
Assay [11] concerns Fuc(a1-2)Gal6S(b1-4)Glc6S. The procedure, abridged:
as §1

The subject of assay [12] is Fuc(a1-2)Gal(b1-4)GlcNAc(b1-6)GalNAc. A digest of the protocol: as §1
Assay [13] relates to Fuc(a1-2)[Gal(a1-3)]Gal(b1-3)GlcNAc(b1-6)GalNAc. A digest of the protocol: as §1
The test system of assay [14] is Fuc(a1-2)[Gal(a1-3)]Gal(b1-4)GlcNAc(b1-2)Man(a1-3)[Fuc(a1-2)[Gal(a1-3)]Gal(b1-4)GlcNAc(b1-2)Man(a1-6)]Man(b1-4)GlcNAc(b1-4)GlcNAc. The procedure, abridged:
as §1

In assay [15] the test system is Fuc(a1-2)Gal(b1-4)GlcNAc6S. The procedure, abridged: as §1
Assay [16] concerns Fuc(a1-2)Gal(b1-4)[Fuc(a1-3)]GlcNAc. The procedure, abridged:
as §1

The subject of a further assay is Fuc(a1-2)Gal6S(b1-4)Glc. A digest of the protocol:
as §1

Assay [17] concerns Fuc(a1-2)[Gal(a1-3)]Gal(b1-3)GalNAc. The procedure, abridged: as §1

About 410 targets per protein were measured; listed, in parts, are those with the strongest signals and a random draw of the rest.

Consider “SiiE (Salmonella typhimurium), A0A0H3NVH0”, for which the “glycan array binding signal (z-score)” value is 2.43 in assay [1], 1.53 in [2] and -0.344 in assay [3].
With AgI/IIC123-GFP (Streptococcus mutans), the “glycan array binding signal (z-score)” value is -0.365 in assay [4]; 0.17 in assay [5]; -0.094 in [6]; 4.98 in assay [7]; -0.567 in assay [8].
Take BambL (Burhholderia ambifaria), Q0B4G1: the “glycan array binding signal (z-score)” value in the assay on Fuc(a1-2)Gal(b1-4)GlcNAc was 3.81; in [9], 3.28; in the assay with Fuc(a1-2)Gal it was 5.01.
As for GspB (Streptococcus gordonii), Q939N5, in [10], the “glycan array binding signal (z-score)” value was -0.728.
In the case of Actinohivin (Actinomycete K97), the “glycan array binding signal (z-score)” value in assay [11] was -0.121; in the assay with Fuc(a1-2)Gal, -0.161; in [10], -0.173.
Turning to Wza (Escherichia coli), P0A930, the “glycan array binding signal (z-score)” value in assay [12] is 0.01.
For Epa22, the entries for the “glycan array binding signal (z-score)” value (in the assay on Fuc(a1-2)Gal(b1-4)GlcNAc; in [13]; in [14]) were 0.238, -0.605 and -0.038, respectively.
Take “SpGH101 (Streptococcus pneumoniae), Q8DR60”: the “glycan array binding signal (z-score)” value in assay [15] was -0.166; in assay [2], 0.136; in [16] it was -0.183.
With LcI (Legionella pneumophila), the “glycan array binding signal (z-score)” value in [5] was -0.92; in [16] it was -0.561; in the assay with Fuc(a1-2)Gal6S(b1-4)Glc, -0.438; in [17] it was -0.622.
